One may read the AC50 as the midpoint of the concentration-response curve, whichever way the signal moves.

Records with an inconclusive call do not appear. Calls of active or inactive are those of the source. How the source made its calls, unless noted: active means hit-call score of the fitted dose curve at least 0.9, where 1 is the maximum; inconclusive means response in the unintended direction; inactive means score below 0.9.

Sequence of Glutamate receptor ionotropic, kainate 1 (Rattus norvegicus) (P22756 whole entry, looked up): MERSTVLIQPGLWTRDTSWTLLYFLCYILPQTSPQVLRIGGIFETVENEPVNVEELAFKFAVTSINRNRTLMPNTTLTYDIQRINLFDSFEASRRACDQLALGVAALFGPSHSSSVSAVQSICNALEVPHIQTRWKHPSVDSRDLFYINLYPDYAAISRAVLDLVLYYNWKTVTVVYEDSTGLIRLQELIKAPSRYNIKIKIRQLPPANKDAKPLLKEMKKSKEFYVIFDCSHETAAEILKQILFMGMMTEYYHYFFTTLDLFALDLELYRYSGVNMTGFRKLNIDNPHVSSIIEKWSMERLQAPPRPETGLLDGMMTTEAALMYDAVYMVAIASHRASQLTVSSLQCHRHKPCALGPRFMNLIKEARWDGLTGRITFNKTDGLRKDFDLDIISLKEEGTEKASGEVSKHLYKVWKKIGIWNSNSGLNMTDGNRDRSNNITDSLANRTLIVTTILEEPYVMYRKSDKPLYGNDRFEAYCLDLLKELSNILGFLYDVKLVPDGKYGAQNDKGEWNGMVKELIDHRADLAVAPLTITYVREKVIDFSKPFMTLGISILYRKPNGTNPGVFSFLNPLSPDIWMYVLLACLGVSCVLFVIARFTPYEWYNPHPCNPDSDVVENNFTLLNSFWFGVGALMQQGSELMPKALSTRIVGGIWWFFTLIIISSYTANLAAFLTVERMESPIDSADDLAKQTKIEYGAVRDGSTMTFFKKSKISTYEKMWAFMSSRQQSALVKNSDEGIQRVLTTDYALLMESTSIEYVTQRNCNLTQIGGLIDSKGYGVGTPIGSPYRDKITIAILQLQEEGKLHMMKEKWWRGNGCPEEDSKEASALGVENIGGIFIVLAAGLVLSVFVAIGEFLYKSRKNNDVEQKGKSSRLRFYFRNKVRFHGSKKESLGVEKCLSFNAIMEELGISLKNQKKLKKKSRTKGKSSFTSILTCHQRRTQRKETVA

For one test, the target named is Voltage-gated inwardly rectifying potassium channel KCNH2 (Homo sapiens) (UniProt Q12809). The test can be described thus: NVS_IC_hKhERGCh: NovaScreen (NVS) Ion Channel Assay for human Potassium Channel ERG (KhERGCh) (AID 2283333). An outline of the steps: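 Cell-free radioligand competition binding on hERG protein extracted from CHO cells, read by filter-based scintillation counting 0.75 h after dosing. Primary screen at 25 uM in duplicate, actives followed in concentration series. Signal loss fitted versus DMSO.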
Sequence of Voltage-gated inwardly rectifying potassium channel KCNH2 (Homo sapiens) (Q12809 whole entry, looked up): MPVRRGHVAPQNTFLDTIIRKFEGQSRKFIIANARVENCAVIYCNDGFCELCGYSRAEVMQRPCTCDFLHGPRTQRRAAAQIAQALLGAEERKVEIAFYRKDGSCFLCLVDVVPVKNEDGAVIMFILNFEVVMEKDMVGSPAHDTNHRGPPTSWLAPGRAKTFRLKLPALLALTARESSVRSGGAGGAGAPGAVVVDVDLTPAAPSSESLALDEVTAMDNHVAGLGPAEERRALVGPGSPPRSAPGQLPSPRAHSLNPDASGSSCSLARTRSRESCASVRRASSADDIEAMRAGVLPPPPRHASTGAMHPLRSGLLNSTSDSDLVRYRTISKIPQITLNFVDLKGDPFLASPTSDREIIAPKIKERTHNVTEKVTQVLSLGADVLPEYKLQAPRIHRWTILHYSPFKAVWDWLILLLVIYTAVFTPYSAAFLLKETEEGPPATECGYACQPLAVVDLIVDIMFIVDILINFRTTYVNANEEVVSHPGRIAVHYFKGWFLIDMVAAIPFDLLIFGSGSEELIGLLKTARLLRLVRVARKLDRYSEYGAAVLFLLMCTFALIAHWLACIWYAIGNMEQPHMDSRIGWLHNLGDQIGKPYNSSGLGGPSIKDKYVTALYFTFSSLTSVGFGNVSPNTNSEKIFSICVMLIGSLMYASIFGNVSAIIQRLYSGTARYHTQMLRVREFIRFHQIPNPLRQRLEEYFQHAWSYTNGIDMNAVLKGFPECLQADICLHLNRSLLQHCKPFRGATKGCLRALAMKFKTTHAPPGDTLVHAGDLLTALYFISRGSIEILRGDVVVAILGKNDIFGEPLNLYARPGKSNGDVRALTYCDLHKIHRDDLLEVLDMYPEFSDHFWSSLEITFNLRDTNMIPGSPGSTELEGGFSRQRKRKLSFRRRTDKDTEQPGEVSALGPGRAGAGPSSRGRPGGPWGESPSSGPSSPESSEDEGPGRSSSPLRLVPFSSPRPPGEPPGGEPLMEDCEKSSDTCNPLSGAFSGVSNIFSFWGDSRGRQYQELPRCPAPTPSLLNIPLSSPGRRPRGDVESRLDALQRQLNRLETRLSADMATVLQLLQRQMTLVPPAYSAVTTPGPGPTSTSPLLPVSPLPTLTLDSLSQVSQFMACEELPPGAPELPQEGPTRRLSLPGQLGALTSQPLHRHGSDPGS
`CCOC(=O)COc1ccc2c(c1)CC(NCC(O)c1cccc(Cl)c1)CC2` (centres undefined): the AC50 was 21.5 µM (active).
Still for that read-out and setting: the value for `CCOC(=O)c1ccc(C2CCC(NC[C@H](O)COc3ccc(O)c(NS(C)(=O)=O)c3)CC2)cc1` (some centres undefined) was 10.1 µM (active).
With `Nc1ccc(Nc2ccccc2)cc1`, the result was inactive.
For the molecule `COc1cccc(-c2ccc(/C=C\CN3CCCCCC3)cc2Cl)c1`, the AC50 is 5.95 µM (active).
The same measure, in the same setting: then `Cc1[nH]cnc1C[C@H]1CCc2c(C)c3ccccc3n2C1=O`, with 4.76 µM (active).
In the case of `CC(C)CC(C)(O)C#CC(C)(O)CC(C)C` (centres undefined), the outcome was inactive.

A further test concerns the target Glutamate receptor ionotropic, kainate 1 (Rattus norvegicus) (UniProt P22756). Kind of test: NVS_IC_rKAR: NovaScreen (NVS) Ion Channel Assay for rat Kainic Acid Receptors (KAR) (AID 2283334; active means hit-call score of the fitted dose curve at least 0.9, where 1 is the maximum; inactive means score below 0.9). As to the method:
(§1) NVS_IC_rKAR is a biochemical, single-readout assay that uses extracted gene-proteins from Rat forebrain membranes in a tissue-based cell-free assay. Measurements were taken 1 hour after chemical dosing in a 48-well plate.NVS_IC_rKAR is one of one assay component(s) measured or calculated from the NVS_IC_rKAR assay. It is designed to make measurements of radioligand binding, a form of binding reporter, as detected with scintillation counting signals by Filter-based radiodetection technology.Data from the assay component NVS_IC_rKAR was analyzed into 1 assay endpoint. This assay endpoint, NVS_IC_rKAR, was analyzed in the positive analysis fitting direction relative to DMSO as the negative control and baseline of activity. Using a type of binding reporter, loss-of-signal activity can be used to understand changes in the binding as they relate to the gene Grik1. Furthermore, this assay endpoint can be referred to as a primary readout, because the performed assay has only produced 1 assay endpoint. To generalize the intended target to other relatable targets, this assay endpoint is annotated to the ion channel intended target family, where the subfamily is ligand-gated ion channel.
(§2) Binding assays used specific radioligands (tritiated, iodinated) with non-radioactive competitive displacement ligands in agonist or antagonist protocols (as indicated) and various reference compounds and inhibitors to titrate specific binding to receptors and transporters. Most enzyme assays (CYPs, kinases, phosphatases, proteases, HDACs) used recombinant protein and specific substrates (fluorescence mostly, some colorimetric and radioactive) and inhibitors, followed by a biochemical separation of substrate and product. All assays for the biochemical HTS were initially run in duplicate at a single concentration (10 uM for CYP450 assays and 25 uM for all others). Assay-chemical combinations meeting a pre-defined threshold (e.g., 30% inhibition and other criteria defined below) were then run in singleton concentration-response format with maximum concentration of 20 uM for CYPs and 50 uM for all others. Each assay was run with positive and negative controls, and concurrent controls on every plate. The follow-up (secondary) screen tested active chemical-pairs in concentration series, as well as a few additional assays not tested in the primary screen, some selected negative inactives, and several cases re-run in the concentration series for confirmatory purposes.
Turning to `On1ccccc1=S`, the result was inactive.
Same read-out and setting: the value for `COC(=O)CC(=O)OC` was “inactive”; that for `COc1ccc2sc(C(=O)Nc3nnn[nH]3)c(OC(C)C)c2c1` was “inactive”; that for `CCC(C)(C)C(=O)O[C@H]1C[C@@H](C)C=C2C=C[C@H](C)[C@H](CC[C@@H]3C[C@@H](O)CC(=O)O3)[C@H]21` was “inactive”.
As to `O=c1[nH]c2ccc(S(=O)CCN3CCC(Cc4ccc(F)cc4)CC3)cc2o1` (centres undefined), the molecule was called inactive.

The next test deals with rat Peripheral-type Benzodiazepine Receptor (PBR), Tspo (gene 24230) (UniProt P16257). The test can be described thus: NVS_MP_rPBR: NovaScreen (NVS) Membrane Protein Assay for rat Peripheral-type Benzodiazepine Receptor (PBR) (AID 2283335). Put shortly: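 Rat kidney membranes; radioligand binding with displacement, filter-based scintillation counting, 1 h incubation. Primary screen in duplicate at 25 uM, actives followed in concentration series; loss of binding vs DMSO.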
Sequence of rat Peripheral-type Benzodiazepine Receptor (PBR), Tspo (gene 24230) (P16257 whole entry, looked up): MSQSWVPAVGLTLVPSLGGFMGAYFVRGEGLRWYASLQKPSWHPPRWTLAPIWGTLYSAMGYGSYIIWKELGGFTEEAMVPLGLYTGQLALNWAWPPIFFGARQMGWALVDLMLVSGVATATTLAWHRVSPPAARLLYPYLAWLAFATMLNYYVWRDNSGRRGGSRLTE
Consider `CCn1nc(Cc2ccccc2)cc1C1CCN(C[C@H]2C[C@H](N(C)[C@@H](C(=O)O)C(C)C)C[C@@H]2c2cccc(F)c2)CC1`, for which the call was inactive.
As to `CCOc1cccc(-n2cc(C(=O)N3CCN(c4cc(C(=O)O)c5ccccc5c4)CC3)nc2-c2ccc(C)cc2)c1`, the AC50 is 9.73 µM (active).
On the same count and under the same terms, then `CCc1cc(SCc2sc(-c3ccc(C(F)(F)F)cc3)nc2CN2CCN(c3ccc(OC)cc3)CC2)ccc1OCC(=O)O`, with 1.81 µM (active); and `O=C(O)c1cc(N=Nc2ccc(S(=O)(=O)Nc3ccccn3)cc2)ccc1O`, with 0.655 µM (active); and `Cn1c(=O)cc(Oc2ccc(F)cc2F)c2cnc(NCC(C)(C)O)nc21`, with 9.69 µM (active).
Same read-out and setting: the value for `O=P(OC(CCl)CCl)(OC(CCl)CCl)OC(CCl)CCl` was 2.36 µM (active).
The same measure, in the same setting: the value for `COc1ccc2sc(C(=O)Nc3nnn[nH]3)c(OC(C)C)c2c1` was 25 µM (active).
As to `Cc1c(-c2cccnc2)c2ccccc2n1CCCCC(=O)O`, the AC50 was 9.13 µM (active).
In the case of `COc1cccc(-c2ccc(/C=C\CN3CCCCCC3)cc2Cl)c1`, the AC50 was 8.04 µM (active).
On the same count and under the same terms, the value for `COc1ccc(-n2nc(C(F)F)cc2-c2ccc(S(C)=O)cc2)cc1` (centres undefined) was 14.7 µM (active).
On the same count and under the same terms, the value for `O=C(OC[C@H]1O[C@@H](OC(=O)c2cc(O)c(O)c(OC(=O)c3cc(O)c(O)c(O)c3)c2)[C@H](OC(=O)c2cc(O)c(O)c(OC(=O)c3cc(O)c(O)c(O)c3)c2)[C@@H](OC(=O)c2cc(O)c(O)c(OC(=O)c3cc(O)c(O)c(O)c3)c2)[C@@H]1OC(=O)c1cc(O)c(O)c(OC(=O)c2cc(O)c(O)c(O)c2)c1)c1cc(O)c(O)c(OC(=O)c2cc(O)c(O)c(O)c2)c1` was 0.715 µM (active).

A further test deals with Small conductance calcium-activated potassium channel protein 1 (Rattus norvegicus) (UniProt P70606). Kind of test: NVS_IC_rKCaCh: NovaScreen (NVS) Ion Channel Assay for rat Potassium Channel, Ca2+ Act., VI (KCaCh) (AID 2283336). Put shortly: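 Radioligand binding to rat forebrain membranes, cell-free, read 1 hour after dosing by filter-based scintillation counting. Compounds first run in duplicate at 25 uM, actives then in concentration series; loss of signal vs DMSO indicates displacement.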
Sequence of Small conductance calcium-activated potassium channel protein 1 (Rattus norvegicus) (P70606 whole entry, looked up): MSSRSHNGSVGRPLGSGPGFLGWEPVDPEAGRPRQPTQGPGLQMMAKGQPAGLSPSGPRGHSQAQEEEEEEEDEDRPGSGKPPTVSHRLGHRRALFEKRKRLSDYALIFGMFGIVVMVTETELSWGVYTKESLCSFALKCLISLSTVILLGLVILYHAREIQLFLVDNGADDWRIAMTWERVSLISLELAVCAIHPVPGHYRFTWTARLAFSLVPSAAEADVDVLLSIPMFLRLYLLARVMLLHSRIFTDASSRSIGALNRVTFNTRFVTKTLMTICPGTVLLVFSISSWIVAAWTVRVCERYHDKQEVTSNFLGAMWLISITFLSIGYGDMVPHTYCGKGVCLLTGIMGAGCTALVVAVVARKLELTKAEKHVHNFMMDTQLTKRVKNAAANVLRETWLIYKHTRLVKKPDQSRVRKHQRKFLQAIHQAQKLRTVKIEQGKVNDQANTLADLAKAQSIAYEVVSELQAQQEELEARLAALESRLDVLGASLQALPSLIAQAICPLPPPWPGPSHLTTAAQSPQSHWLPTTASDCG
As for `CCOCCO`, the outcome was inactive.
As for `O=C(O)CC(O)C(=O)O` (centres undefined), the outcome was inactive.
In the case of `COc1cccc(-c2ccc(/C=C\CN3CCCCCC3)cc2Cl)c1`, the outcome was inactive.

Test system in another test: not listed separately
The test can be described thus: NVS_IC_rCaBTZCHL: NovaScreen (NVS) Ion Channel Assay for Calcium Channel, Type L, Benzothiazepine Site (CaBTZCHL) (AID 2283337). An outline of the steps: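 Scintillation counting of filter-bound radioligand gave the read-out, with reduced binding versus DMSO scored as activity. Membranes came from rat cortex and were read 1.5 h after compound addition. Chemicals were screened first in duplicate at 25 uM.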
In the case of `CCCN(C1CCN(C(=O)C2CCNCC2)CC1)[C@@H]1CCc2ccc(OC)cc2C1`, the result was inactive.
For the molecule `CCn1nc(Cc2ccccc2)cc1C1CCN(C[C@H]2C[C@H](N(C)[C@@H](C(=O)O)C(C)C)C[C@@H]2c2cccc(F)c2)CC1`, the AC50 was 16.2 µM (active).
The same measure, in the same setting: then `CCOC(=O)c1ccc(C2CCC(NC[C@H](O)COc3ccc(O)c(NS(C)(=O)=O)c3)CC2)cc1` (some centres undefined), with 7.7 µM (active); and `COCCOc1cc2cc(C(=O)NC3CCN(C(C)C)CC3)n(CC(=O)Nc3ccc(Cl)cn3)c2cn1`, with 5.21 µM (active); and `CC[C@H]1CC[C@H](NCc2cc3c(cc2OC)[C@H]2C[C@H]2C(=O)N3C)[C@H](c2ccccc2)N1`, with 3.79 µM (active).
The same measure, in the same setting: then `CCN(C(=O)c1cc(C)cc(OC[C@H](C)Nc2ccncc2)c1)C(C)C`, with 6.56 µM (active); and `CNS(=O)(=O)c1cc(C(=O)N2CCC(CCN3C4CCC3CC(n3c(C)nc5ccccc53)C4)(c3cccc(F)c3)CC2)c(Cl)cc1F` (centres undefined), with 7.92 µM (active).
Still for that read-out and setting: the value for `COc1cccc(-c2ccc(/C=C\CN3CCCCCC3)cc2Cl)c1` was 0.665 µM (active).
Turning to `Cc1[nH]cnc1C[C@H]1CCc2c(C)c3ccccc3n2C1=O`, the outcome was inactive.

The target in another test is bovine Gamma-Aminobutyric Acid Type A Receptor Agonist (GABAR Agonist), GABRA1 (gene 780973) (UniProt P08219). The test can be described thus: NVS_LGIC_bGABAR_Agonist: NovaScreen (NVS) Ligand-Gated Ion Channel Assay for bovine Gamma-Aminobutyric Acid Type A Receptor Agonist (GABAR Agonist) (AID 2283338). As to the method: as §1, with “NVS_LGIC_bGABAR_Agonist” for “NVS_IC_rKAR”, “Bovine cerebellar” for “Rat forebrain”, “plate.NVS_LGIC_bGABAR_Agonist” for “plate.NVS_IC_rKAR”, “NVS_LGIC_bGABAR_Agonist,” for “NVS_IC_rKAR,”, “gain-of-signal” for “loss-of-signal”, “GABRA1.” for “Grik1.”
Sequence of bovine Gamma-Aminobutyric Acid Type A Receptor Agonist (GABAR Agonist), GABRA1 (gene 780973) (P08219 whole entry, looked up): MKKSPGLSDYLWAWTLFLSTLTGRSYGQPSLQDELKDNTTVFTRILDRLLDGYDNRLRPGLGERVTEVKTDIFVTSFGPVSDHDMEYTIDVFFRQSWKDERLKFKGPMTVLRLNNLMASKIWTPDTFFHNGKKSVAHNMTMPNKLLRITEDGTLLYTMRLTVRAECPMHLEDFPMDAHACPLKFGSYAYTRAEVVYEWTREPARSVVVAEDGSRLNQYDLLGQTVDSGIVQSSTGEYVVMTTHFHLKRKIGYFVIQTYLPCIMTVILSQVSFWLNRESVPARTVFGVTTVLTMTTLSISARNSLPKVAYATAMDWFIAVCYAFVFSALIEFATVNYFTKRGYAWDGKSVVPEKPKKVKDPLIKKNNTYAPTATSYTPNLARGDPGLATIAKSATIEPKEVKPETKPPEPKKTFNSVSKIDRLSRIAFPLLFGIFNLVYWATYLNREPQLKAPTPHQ
as §2, with “Assay-chemical combinations meeting a pre-defined threshold (e.g., 30% inhibition and other criteria defined below) were then run in singleton concentration-response format with maximum concentration of 20 uM for CYPs and 50 uM for all others.” left out
For the molecule `CCCCCCCCCCCCCCCO`, the outcome was inactive.
Same read-out and setting: the value for `CC(=O)OC[C@H]1O[C@@](COC(C)=O)(O[C@H]2O[C@H](COC(C)=O)[C@@H](OC(C)=O)[C@H](OC(C)=O)[C@H]2OC(C)=O)[C@@H](OC(C)=O)[C@@H]1OC(C)=O` was “inactive”.
For `Nc1cccc(N)c1`, the AC50 is 6.48 µM (active).
In the case of `Cc1ccc(C)c(O)c1`, the molecule was called inactive.
Consider `COc1cccc(-c2ccc(/C=C\CN3CCCCCC3)cc2Cl)c1`, for which the AC50 is 10.5 µM (active).
On the same count and under the same terms, the value for `Cc1[nH]cnc1C[C@H]1CCc2c(C)c3ccccc3n2C1=O` was 9.14 µM (active); that for `O=C(O)CCN(C1(C(=O)NO)CCCC1)S(=O)(=O)c1ccc(Oc2ccc(F)cc2)cc1` was 7.72 µM (active).

In a further test the target is rat Glutamate, MK-801 Agonist Site (GluNMDA_MK801), Grin1 (gene 24408) (UniProt P35439). Kind of test: NVS_LGIC_rGluNMDA_MK801_Agonist: NovaScreen (NVS) Ligand-Gated Ion Channel Assay for rat Glutamate, MK-801 Agonist Site (GluNMDA_MK801) (AID 2283340). An outline of the steps:
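Radioligand binding at MK-801 site in rat forebrain membranes, 1.5 h incubation, filter-based scintillation counting. Initially 25 uM in duplicate; actives then run in concentration-response up to 50 uM, fitted for gain of signal versus DMSO.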
With `CCc1cc(SCc2sc(-c3ccc(C(F)(F)F)cc3)nc2CN2CCN(c3ccc(OC)cc3)CC2)ccc1OCC(=O)O`, the molecule was called inactive.
Consider `Fc1ccccc1[C@@H](F)COC1CCC(Nc2ncnc3[nH]ncc23)CC1` (some centres undefined), for which the result was inactive.
Same read-out and setting: the value for `O=c1[nH]c2ccc(S(=O)CCN3CCC(Cc4ccc(F)cc4)CC3)cc2o1` (centres undefined) was “inactive”.

Values taken from PubChem BioAssay (EPA / NIEHS).
